# Source: ChEMBL document CHEMBL1961873, “Compounds: GSK PKIS; Assays: Nanosyn kinase panel” (2012)
# How the values were obtained:
# [1] = target: Tyrosine-protein kinase CSK (Homo sapiens) (UniProt P41240); conditions: at 1 µM;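 also: each value is an averaged inhibition reading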
# [2] = target: T1, Discoidin domain-containing receptor 2 (Homo sapiens) (UniProt Q16832); conditions: at 0.1 µM
# T1 sequence (whole entry): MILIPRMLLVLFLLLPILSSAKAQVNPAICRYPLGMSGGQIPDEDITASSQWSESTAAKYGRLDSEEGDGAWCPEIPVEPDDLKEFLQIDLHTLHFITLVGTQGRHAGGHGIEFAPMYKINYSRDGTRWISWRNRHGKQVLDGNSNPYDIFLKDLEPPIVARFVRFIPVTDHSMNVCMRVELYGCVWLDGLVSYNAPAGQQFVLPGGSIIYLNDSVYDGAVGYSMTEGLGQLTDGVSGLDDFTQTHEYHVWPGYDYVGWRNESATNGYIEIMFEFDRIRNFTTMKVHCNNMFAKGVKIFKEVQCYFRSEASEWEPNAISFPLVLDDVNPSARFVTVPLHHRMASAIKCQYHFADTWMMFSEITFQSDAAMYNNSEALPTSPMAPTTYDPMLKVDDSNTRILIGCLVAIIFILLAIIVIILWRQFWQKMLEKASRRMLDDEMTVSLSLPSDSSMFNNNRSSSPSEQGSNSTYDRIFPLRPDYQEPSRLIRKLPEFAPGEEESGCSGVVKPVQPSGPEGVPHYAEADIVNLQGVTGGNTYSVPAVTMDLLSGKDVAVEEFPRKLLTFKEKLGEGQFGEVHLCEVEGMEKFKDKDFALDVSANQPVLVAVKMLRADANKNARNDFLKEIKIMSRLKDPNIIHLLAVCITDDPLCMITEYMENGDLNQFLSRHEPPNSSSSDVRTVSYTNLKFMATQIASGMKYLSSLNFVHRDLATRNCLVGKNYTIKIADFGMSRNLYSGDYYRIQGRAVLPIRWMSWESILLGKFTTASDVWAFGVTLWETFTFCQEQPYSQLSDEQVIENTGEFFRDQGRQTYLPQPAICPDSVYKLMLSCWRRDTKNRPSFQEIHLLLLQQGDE
# [3] = target: T1, Discoidin domain-containing receptor 2 (Homo sapiens); conditions: at 1 µM
# [4] = target: Epidermal growth factor receptor (Homo sapiens) (UniProt P00533); conditions: at 0.1 µM
# Chain of Epidermal growth factor receptor (Homo sapiens) (P00533 whole entry): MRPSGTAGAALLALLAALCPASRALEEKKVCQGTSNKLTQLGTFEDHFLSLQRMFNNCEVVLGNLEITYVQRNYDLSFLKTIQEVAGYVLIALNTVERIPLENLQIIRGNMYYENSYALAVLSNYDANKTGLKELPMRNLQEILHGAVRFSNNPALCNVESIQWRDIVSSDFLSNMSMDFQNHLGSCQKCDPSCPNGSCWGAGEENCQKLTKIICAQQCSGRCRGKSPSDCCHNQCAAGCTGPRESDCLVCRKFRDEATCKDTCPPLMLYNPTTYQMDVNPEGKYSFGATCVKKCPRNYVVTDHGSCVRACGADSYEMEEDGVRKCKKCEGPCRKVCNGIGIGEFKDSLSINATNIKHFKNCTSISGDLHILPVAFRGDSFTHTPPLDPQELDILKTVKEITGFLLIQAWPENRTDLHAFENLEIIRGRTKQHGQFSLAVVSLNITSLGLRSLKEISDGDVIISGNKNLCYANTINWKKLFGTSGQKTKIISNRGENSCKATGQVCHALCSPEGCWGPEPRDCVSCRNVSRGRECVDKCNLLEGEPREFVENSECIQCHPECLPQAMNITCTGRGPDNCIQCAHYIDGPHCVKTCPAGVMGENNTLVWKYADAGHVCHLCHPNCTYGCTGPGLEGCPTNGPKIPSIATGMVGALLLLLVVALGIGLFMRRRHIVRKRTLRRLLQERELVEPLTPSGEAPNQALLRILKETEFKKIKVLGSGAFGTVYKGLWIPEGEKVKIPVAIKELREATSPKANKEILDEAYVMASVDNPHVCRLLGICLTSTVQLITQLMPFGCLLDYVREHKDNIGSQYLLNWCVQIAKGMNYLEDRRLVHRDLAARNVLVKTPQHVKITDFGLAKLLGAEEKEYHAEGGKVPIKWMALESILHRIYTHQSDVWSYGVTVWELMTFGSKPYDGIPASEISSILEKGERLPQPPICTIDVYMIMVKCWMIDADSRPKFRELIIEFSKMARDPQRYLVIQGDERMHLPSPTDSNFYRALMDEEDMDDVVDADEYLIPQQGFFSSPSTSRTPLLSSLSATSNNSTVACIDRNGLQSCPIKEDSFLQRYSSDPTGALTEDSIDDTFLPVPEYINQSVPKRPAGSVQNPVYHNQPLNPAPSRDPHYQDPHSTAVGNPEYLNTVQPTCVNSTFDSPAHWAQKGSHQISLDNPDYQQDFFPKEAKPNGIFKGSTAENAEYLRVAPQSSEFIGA
# [5] = target: Epidermal growth factor receptor (Homo sapiens) (UniProt P00533); conditions: at 1 µM
# [6] = tested on: Epidermal growth factor receptor (Homo sapiens), P00533 [L858R]; conditions: at 0.1 µM
# [7] = tested on: Epidermal growth factor receptor (Homo sapiens), P00533 [L858R]; conditions: at 1 µM
# [8] = tested on: Epidermal growth factor receptor (Homo sapiens), P00533 [L861Q]; conditions: at 0.1 µM
# [9] = tested on: Epidermal growth factor receptor (Homo sapiens), P00533 [L861Q]; conditions: at 1 µM
# [10] = tested on: Epidermal growth factor receptor (Homo sapiens), P00533 [T790M]; conditions: at 0.1 µM
# Chain of Epidermal growth factor receptor (Homo sapiens), P00533 [T790M] (P00533 whole entry T790M): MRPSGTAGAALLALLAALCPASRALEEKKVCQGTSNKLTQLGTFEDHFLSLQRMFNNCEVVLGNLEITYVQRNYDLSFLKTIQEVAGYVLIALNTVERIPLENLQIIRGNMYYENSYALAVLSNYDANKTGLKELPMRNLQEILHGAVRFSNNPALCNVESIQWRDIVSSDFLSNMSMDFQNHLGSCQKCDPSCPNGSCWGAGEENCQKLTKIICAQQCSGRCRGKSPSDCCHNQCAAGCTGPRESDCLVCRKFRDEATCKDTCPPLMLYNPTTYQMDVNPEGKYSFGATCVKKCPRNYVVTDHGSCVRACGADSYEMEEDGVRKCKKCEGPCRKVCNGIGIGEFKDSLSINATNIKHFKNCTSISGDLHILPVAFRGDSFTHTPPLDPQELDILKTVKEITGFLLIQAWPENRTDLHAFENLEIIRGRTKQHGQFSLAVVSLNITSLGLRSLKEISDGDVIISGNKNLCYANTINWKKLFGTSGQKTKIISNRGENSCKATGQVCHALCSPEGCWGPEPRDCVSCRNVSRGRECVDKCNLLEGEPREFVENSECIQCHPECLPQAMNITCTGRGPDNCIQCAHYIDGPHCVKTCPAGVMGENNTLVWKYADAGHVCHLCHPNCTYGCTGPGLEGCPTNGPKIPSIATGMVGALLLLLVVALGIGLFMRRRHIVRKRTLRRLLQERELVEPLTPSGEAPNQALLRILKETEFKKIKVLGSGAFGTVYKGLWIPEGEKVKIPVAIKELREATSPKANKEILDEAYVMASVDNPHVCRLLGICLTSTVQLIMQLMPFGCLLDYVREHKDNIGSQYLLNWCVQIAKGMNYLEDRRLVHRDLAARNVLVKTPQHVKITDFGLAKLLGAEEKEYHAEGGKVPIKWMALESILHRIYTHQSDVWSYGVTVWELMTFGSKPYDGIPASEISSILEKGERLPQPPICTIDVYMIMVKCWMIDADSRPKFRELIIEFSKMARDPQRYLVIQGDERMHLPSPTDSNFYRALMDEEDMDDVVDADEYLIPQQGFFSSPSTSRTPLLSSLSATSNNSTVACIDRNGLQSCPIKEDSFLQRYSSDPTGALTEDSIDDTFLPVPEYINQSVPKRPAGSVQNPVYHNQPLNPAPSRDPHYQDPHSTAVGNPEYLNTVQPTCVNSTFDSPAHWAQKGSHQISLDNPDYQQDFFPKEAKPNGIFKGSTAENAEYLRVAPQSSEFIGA
# [11] = tested on: Epidermal growth factor receptor (Homo sapiens), P00533 [T790M]; conditions: at 1 µM
# [12] = tested on: Epidermal growth factor receptor (Homo sapiens), P00533 [L858R,T790M]; conditions: at 0.1 µM
# Chain of Epidermal growth factor receptor (Homo sapiens), P00533 [L858R,T790M] (P00533 whole entry T790M/L858R, looked up): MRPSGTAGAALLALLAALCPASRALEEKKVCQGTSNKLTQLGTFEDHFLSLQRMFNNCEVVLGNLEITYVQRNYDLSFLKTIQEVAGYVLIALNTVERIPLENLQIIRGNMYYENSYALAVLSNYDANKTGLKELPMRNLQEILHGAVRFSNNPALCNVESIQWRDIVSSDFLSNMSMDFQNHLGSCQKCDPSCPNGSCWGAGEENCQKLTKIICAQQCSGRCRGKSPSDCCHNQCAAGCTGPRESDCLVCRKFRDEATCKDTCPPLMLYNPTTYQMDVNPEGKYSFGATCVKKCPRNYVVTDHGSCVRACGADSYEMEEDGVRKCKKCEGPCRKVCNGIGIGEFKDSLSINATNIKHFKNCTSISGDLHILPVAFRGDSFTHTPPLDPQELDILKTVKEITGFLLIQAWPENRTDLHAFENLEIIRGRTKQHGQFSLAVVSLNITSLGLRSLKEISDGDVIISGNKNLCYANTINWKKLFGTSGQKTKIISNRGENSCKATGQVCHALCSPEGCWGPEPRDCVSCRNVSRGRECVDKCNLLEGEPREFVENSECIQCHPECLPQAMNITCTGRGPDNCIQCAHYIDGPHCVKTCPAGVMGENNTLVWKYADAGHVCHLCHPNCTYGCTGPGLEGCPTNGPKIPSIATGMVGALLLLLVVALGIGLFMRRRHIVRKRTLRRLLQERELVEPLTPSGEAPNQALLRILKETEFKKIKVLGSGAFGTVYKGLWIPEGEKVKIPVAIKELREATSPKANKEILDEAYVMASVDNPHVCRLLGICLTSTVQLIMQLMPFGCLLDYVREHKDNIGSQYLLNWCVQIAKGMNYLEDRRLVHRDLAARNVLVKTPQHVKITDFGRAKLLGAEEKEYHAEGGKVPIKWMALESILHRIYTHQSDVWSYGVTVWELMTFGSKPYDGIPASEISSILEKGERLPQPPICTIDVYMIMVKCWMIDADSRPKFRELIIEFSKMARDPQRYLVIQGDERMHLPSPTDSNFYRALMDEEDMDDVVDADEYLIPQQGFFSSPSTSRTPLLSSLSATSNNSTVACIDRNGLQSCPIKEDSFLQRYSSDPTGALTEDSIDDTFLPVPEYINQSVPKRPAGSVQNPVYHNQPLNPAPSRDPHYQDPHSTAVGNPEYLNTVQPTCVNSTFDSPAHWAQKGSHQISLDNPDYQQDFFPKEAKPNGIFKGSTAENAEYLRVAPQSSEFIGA
# [13] = tested on: Epidermal growth factor receptor (Homo sapiens), P00533 [L858R,T790M]; conditions: at 1 µM
# [14] = target: Ephrin type-A receptor 2 (Homo sapiens) (UniProt P29317); conditions: at 0.1 µM
# Chain of Ephrin type-A receptor 2 (Homo sapiens) (P29317 whole entry): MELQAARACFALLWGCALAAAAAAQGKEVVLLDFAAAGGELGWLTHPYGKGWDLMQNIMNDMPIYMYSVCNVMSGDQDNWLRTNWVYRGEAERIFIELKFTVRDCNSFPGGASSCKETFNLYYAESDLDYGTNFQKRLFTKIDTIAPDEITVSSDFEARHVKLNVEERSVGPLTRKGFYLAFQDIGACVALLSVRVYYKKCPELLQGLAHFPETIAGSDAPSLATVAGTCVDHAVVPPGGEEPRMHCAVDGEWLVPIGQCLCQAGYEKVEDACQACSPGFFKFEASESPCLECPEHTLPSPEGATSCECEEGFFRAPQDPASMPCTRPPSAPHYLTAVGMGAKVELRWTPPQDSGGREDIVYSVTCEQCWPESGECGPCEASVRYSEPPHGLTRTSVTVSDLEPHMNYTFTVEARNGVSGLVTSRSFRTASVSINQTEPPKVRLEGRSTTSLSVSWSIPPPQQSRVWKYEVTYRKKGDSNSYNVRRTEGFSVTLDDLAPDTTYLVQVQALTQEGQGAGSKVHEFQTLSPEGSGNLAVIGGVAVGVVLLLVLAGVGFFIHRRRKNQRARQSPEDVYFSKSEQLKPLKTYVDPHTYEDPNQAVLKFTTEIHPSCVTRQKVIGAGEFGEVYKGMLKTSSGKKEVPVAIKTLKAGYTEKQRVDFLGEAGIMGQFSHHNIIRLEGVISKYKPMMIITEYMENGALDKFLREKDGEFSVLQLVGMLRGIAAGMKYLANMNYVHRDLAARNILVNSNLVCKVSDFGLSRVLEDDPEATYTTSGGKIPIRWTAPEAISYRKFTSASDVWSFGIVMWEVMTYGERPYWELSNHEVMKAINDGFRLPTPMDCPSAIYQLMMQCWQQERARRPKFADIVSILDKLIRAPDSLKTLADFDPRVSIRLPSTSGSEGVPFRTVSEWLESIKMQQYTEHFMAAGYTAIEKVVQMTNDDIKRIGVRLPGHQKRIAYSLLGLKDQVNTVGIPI
# [15] = target: Ephrin type-A receptor 2 (Homo sapiens) (UniProt P29317); conditions: at 1 µM
# [16] = target: T2, Ephrin type-A receptor 3 (Homo sapiens) (UniProt P29320); conditions: at 0.1 µM
# T2 sequence (whole entry): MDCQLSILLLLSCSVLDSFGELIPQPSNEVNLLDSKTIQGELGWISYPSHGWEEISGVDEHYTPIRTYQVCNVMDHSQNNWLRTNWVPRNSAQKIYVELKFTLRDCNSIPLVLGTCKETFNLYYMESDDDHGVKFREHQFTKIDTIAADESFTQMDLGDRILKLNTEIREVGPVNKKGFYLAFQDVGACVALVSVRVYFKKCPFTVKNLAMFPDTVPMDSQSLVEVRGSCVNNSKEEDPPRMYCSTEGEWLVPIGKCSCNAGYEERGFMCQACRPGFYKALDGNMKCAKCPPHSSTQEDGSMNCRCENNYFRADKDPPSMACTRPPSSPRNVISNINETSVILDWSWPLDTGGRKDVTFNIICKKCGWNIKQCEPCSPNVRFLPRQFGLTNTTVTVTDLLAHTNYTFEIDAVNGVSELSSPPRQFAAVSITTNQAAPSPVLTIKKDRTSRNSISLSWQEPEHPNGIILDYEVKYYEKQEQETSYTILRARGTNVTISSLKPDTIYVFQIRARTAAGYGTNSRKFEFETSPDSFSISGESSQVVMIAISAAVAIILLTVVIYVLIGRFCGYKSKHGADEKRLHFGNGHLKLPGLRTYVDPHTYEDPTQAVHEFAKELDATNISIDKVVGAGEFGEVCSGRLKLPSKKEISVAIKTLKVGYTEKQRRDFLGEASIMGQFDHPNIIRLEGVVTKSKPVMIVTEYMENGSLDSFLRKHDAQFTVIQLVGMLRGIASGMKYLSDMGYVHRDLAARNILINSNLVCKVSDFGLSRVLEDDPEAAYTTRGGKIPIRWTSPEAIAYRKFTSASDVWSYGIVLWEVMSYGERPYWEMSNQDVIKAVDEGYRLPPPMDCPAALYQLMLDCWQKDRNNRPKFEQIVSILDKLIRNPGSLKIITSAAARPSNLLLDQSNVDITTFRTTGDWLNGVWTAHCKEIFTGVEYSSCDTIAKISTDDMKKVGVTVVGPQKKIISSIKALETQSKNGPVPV
# [17] = target: T2, Ephrin type-A receptor 3 (Homo sapiens); conditions: at 1 µM
# [18] = target: Ephrin type-A receptor 4 (Homo sapiens) (UniProt P54764); conditions: at 0.1 µM
# [19] = target: Ephrin type-A receptor 4 (Homo sapiens) (UniProt P54764); conditions: at 1 µM
# [20] = target: T3, Ephrin type-B receptor 2 (Homo sapiens) (UniProt P29323); conditions: at 0.1 µM;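 also: reported as mean inhibition of EPHB2, from the GSK PKIS dataset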
# T3 sequence (whole entry): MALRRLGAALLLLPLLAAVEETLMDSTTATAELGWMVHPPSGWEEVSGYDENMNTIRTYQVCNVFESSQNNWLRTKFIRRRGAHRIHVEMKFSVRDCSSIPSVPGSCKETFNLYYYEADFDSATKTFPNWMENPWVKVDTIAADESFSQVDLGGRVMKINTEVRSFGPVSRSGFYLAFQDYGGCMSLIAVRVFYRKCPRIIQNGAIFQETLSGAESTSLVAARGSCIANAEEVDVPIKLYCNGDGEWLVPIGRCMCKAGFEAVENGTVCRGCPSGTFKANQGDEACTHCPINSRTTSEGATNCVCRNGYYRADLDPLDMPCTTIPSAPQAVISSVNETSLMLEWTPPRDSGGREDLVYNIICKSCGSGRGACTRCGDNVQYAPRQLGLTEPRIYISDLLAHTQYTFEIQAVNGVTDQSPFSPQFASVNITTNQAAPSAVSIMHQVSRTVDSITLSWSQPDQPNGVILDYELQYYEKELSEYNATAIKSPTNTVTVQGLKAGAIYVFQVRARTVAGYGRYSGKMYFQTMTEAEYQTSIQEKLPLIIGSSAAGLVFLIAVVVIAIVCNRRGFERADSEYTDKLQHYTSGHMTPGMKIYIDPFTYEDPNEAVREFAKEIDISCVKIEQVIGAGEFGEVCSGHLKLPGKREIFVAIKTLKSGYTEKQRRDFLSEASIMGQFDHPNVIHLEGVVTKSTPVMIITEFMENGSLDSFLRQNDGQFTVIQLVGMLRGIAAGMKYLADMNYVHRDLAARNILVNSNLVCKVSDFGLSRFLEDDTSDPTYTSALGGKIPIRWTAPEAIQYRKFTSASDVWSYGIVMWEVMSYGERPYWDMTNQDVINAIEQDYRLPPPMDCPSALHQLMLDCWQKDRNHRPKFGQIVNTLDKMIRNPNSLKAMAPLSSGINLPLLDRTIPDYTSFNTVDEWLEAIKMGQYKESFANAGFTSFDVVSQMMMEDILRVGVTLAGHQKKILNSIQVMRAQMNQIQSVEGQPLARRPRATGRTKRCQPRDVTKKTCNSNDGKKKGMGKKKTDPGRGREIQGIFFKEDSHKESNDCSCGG
# Chain of Tyrosine-protein kinase CSK (Homo sapiens) (P41240 2-450 limits assumed): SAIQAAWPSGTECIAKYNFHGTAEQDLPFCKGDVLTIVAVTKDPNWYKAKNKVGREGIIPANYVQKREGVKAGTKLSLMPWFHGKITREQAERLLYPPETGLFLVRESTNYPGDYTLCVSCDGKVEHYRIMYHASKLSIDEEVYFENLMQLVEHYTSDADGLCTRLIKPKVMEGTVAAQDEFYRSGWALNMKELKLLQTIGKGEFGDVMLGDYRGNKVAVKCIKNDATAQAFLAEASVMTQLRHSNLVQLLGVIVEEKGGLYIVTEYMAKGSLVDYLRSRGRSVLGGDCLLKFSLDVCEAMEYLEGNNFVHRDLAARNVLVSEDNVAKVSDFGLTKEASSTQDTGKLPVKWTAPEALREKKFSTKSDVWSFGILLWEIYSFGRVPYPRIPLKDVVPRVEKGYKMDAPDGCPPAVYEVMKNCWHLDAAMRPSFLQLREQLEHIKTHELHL
SMILES,inhibition [1] [%],inhibition [2] [%],inhibition [3] [%],inhibition [4] [%],inhibition [5] [%],inhibition [6] [%],inhibition [7] [%],inhibition [8] [%],inhibition [9] [%],inhibition [10] [%],inhibition [11] [%],inhibition [12] [%],inhibition [13] [%],inhibition [14] [%],inhibition [15] [%],inhibition [16] [%],inhibition [17] [%],inhibition [18] [%],inhibition [19] [%],inhibition [20] [%]
CNC(=O)c1cncc(/C=C/c2c(Cl)cccc2Cl)c1,10.6,3.42,21.2,-0.54,0.79,0.61,14.2,2.27,4.01,1.23,0.83,0.18,3.2,0.35,17.3,-0.5,5.3,7.99,43.6,10.3
CS(=O)(=O)CCNCc1ccc(-c2ccc3ncnc(Nc4ccc(OCc5ccccc5)c(Cl)c4)c3c2)o1,5.6,3.48,9.08,82.5,85.6,61.7,93.6,52.9,87.6,2.68,17.8,-1.01,2.45,-2.92,-2.31,-2.51,1.66,1.26,9.95,5.36
Cc1ccc(NC(=O)c2ccnc(N3CCCC3)c2)cc1-c1ccc(C(=O)NCC2CC2)cc1,-0.29,3.77,22.6,-4.33,-3.35,-1.08,-0.58,2.11,-3.41,1.68,0.9,-0.13,2.67,-2.27,-2.02,-0.85,-0.25,7.04,5.58,4.55
NC(=O)c1ccc(-c2nc(-c3ccccn3)c(-c3ccc4c(c3)OCO4)[nH]2)cc1,6.81,2.6,4.42,2.11,4.7,4.74,3.79,2.1,2.01,-0.51,1.62,3.52,-0.97,-0.18,-0.13,3.83,1.89,7.63,7.96,6.11
Nc1ncnc2occ(-c3ccc(NC(=O)Nc4cc(C(F)(F)F)cc(C(F)(F)F)c4)cc3)c12,20.6,67.7,84.4,0.56,0.39,1.34,-2.77,2.29,-2.09,1.48,-2.28,-1.98,0.18,7.28,42,6.5,14.6,8.44,44.5,22
COc1cc2ncn(-c3cc(OCc4ccccc4Cl)c(C(N)=O)s3)c2cc1OC,4.61,0.71,0.75,2.48,8.81,1.49,13.4,-0.11,5.11,-1.99,0.02,-1.12,1.19,-2.86,-1.31,-1.62,0.98,0.5,7.32,2
COc1ccc(-c2nn3ncccc3c2-c2ccnc(Nc3ccc(Cl)c(C(F)(F)F)c3)n2)cc1,5.3,0.69,3.24,0.68,3.67,1.63,14.3,2,5.96,0.44,3.31,0.9,4.78,0.97,0.97,3.2,3.4,6.57,10.2,3.9
COc1cc2c(cc1Nc1nc(N3CCc4ccccc43)c3cc[nH]c3n1)N(C(=O)CN(C)C)CC2,0.41,0.28,0.74,-0.08,1.28,1.45,2.18,1.47,-0.39,1.57,2.36,3.77,9.23,2.22,2.11,2.13,0.93,3.39,6.36,2.81
c1cnn2ncc(-c3ccnc(Nc4ccc5c(c4)OCCO5)n3)c2c1,14.9,2.85,2.07,1.88,4.28,3.09,11,3.71,5.7,2.81,2.42,2.19,7.05,2.91,5.71,7.54,5.48,12,28.2,12.1
CCn1c(-c2nonc2N)nc2cnc(Oc3cccc(NC(=O)c4ccc(OCCN5CCOCC5)cc4)c3)cc21,2.94,1.27,-0.68,1.37,3,1.72,2.23,2.62,2.57,0.97,2.18,-0.63,3.24,-2.53,-2.47,3.26,4.85,7.53,7.73,5.7
COc1ccccc1Nc1ncc(-c2ccccc2)o1,3.11,0.86,0.42,1.13,5.3,0.79,0.46,1.31,1.75,2.11,2.18,1.54,1.28,2.74,1.76,2.8,4.86,7.21,12.8,7.35
NCc1ccc(-c2nc(-c3ccc(Cl)c(O)c3)c(-c3ccncc3)[nH]2)cc1,7.83,0.6,9.1,4.77,21.8,1.78,31.9,1.15,13.5,-0.03,0.46,0.24,5.04,2.14,8.19,3.13,2.67,4.74,21.9,-0.39
COc1cc(C=NNc2ncnc3c2cnn3-c2ccccc2)ccc1O,5.56,5.59,13.6,6.29,36.2,27.3,79.6,6.66,38.2,0.71,2.02,3.12,13.3,3.61,11.4,4.47,8.46,10.2,17.1,9.57
